Source: the supplement of paper PMC7695840
Where a name gives a salt, the structure may show the parent alone.

tested on: Staphylococcus aureus MW2 delta-mecA (mecA-); experiment: normalized GFP fluorescence (growth of mecA- strain) (fraction of control range); higher = more growth of mecA- strain; conditions: compound concentration: 150 uM; cefoxitin: subinhibitory; fluorescent label: GFP
How it was run: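 Single-replicate 1536-well plates carried 150 μM compound (1.5% DMSO), onto which 5 µL/well of a 1:1 mix of pre-induced S. aureus MW2 cells was dispensed: gene-carrying cells tagged with DsRed and deletion cells tagged with GFP, in LB with a subinhibitory antibiotic dose set daily. Incubation ran 20 h at 37 °C, 90% humidity, unshaken, followed by DsRed (540/590) and GFP (485/520) reads. Per-plate scaling of each channel used single-strain control medians, and plates with high untreated ratios and rows with DsRed/GFP >10 were excluded.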

Row | Structure (SMILES) | normalized GFP fluorescence
1 | CCCCC1C(=O)N(c2ccccc2)N(c2ccccc2)C1=O [Phenylbutazone (Butazolidin, Butatron)] | 0.207
2 | CC1=C(/C=C/C(C)=C/C=C/C(C)=C\C(=O)O)C(C)(C)CCC1 | 0.0602
3 | Cc1cn([C@@H]2C[C@@H](O)[C@H](CO)O2)c(=O)[nH]c1=O [Telbivudine (Sebivo, Tyzeka)] | 0.205
4 | CCC(C)n1ncn(-c2ccc(N3CCN(c4ccc(OCC5COC(Cn6cncn6)(c6ccc(Cl)cc6Cl)O5)cc4)CC3)cc2)c1=O (centres undefined) | 0.389
5 | O=c1[nH]cnc2c1ncn2[C@H]1CC[C@@H](CO)O1 [Didanosine (Videx)] | 0.446
6 | CNNCc1ccc(C(=O)NC(C)C)cc1 | 0.425
7 | COc1ccccc1OCC(O)COC(N)=O (centres undefined) | 0.207
8 | O=C(NC(Cc1cc(=O)[nH]c2ccccc12)C(=O)O)c1ccc(Cl)cc1 (centres undefined) [Rebamipide] | 0.175
9 | Cc1cc(C(C)(C)C)cc(C)c1CC1=NCCN1 | 0.345
10 | N[C@@H](Cc1ccc(O)c(O)c1)C(=O)O | 0.506
11 | NCCc1c[nH]cn1 | 0.621
12 | O=C1NCC2(CCN(CCc3ccccc3)CC2)O1 | 0.307
13 | COc1ccc2[nH]c([S+]([O-])Cc3ncc(C)c(OC)c3C)nc2c1 (centres undefined) | 0.481
14 | CC[C@]1(O)C[C@H]2CN(CCc3c([nH]c4ccccc34)[C@@](C(=O)OC)(c3cc4c(cc3OC)N(C=O)[C@H]3[C@@](O)(C(=O)OC)[C@H](OC(C)=O)[C@]5(CC)C=CCN6CC[C@]43[C@@H]65)C2)C1 | 0.501
15 | CC(=O)Oc1ccccc1C(=O)O [Aspirin (Acetylsalicylic acid)] | 0.393
16 | CCC(=O)NCC[C@@H]1CCc2ccc3c(c21)CCO3 | 0.8
17 | CN(C)CC[C@@H](c1ccc(Cl)cc1)c1ccccn1 | 0.307
18 | CC(C(=O)O)c1cccc(Oc2ccccc2)c1 (centres undefined) | 0.136
19 | CCOC(=O)c1ncn2c1CN(C)C(=O)c1cc(F)ccc1-2 | 0.408
20 | CN(C)c1cc(NC(=O)CNC(C)(C)C)c(O)c2c1C[C@H]1C[C@H]3[C@H](N(C)C)C(O)=C(C(N)=O)C(=O)[C@@]3(O)C(O)=C1C2=O [Tigecycline] | 0.473

Row | Structure (SMILES) | normalized GFP fluorescence
21 | O=C(O)c1cccc(-c2noc(-c3ccccc3F)n2)c1 [PTC124 (Ataluren)] | 0.0948
22 | COc1cc2nc(N3CCN(C(=O)C4CCCO4)CC3)nc(N)c2cc1OC (centres undefined) [Terazosin HCl (Hytrin)] | 0.321
23 | CC(C)(S)[C@@H](N)C(=O)O | 0.302
24 | CC(C)NCC(O)c1ccc(O)c(O)c1 (centres undefined) [Isoprenaline hydrochloride] | 0.458
25 | Nc1nc(Cl)nc2c1ncn2[C@H]1C[C@H](O)[C@@H](CO)O1 [Cladribine] | 0.546
26 | COc1cc2c(cc1OC)CC(=O)N(CCCN(C)C[C@H]1Cc3cc(OC)c(OC)cc31)CC2 [Ivabradine HCl (Procoralan)] | 0.478
27 | CCN(CCCCOC(=O)c1ccc(OC)c(OC)c1)C(C)Cc1ccc(OC)cc1 (centres undefined) | 0.41
28 | Nc1ccc(C(=O)NCC(=O)O)cc1 | 0.297
29 | CCn1cc(C(=O)O)c(=O)c2cc(F)c(N3CCNCC3)nc21 [Enoxacin (Penetrex)] | 0.206
30 | c1ccc(CC2=NCCN2)cc1 | 0.234
31 | Nc1ncnc2c1ncn2[C@@H]1O[C@H](CO)[C@@H](O)[C@@H]1O | 0.428
32 | NC[C@@H]1O[C@H](O[C@H]2[C@@H](O)[C@H](O[C@@H]3[C@@H](O)[C@H](N)C[C@H](N)[C@H]3O[C@H]3O[C@H](CN)[C@@H](O)[C@H](O)[C@H]3N)O[C@@H]2CO)[C@H](N)[C@@H](O)[C@@H]1O | 0.217
33 | Nc1nc(F)nc2c1ncn2[C@@H]1O[C@H](COP(=O)(O)O)[C@@H](O)[C@@H]1O | 0.362
34 | OCCN1C[C@H](O)[C@@H](O)[C@H](O)[C@H]1CO | 0.514
35 | C[C@@H]1CC(=O)NN=C1c1ccc(NN=C(C#N)C#N)cc1 [Levosimendan] | 0.00346
36 | CC1(C)O[C@@H]2C[C@H]3[C@@H]4CCC5=CC(=O)C=C[C@]5(C)[C@@]4(F)[C@@H](O)C[C@]3(C)[C@]2(C(=O)CO)O1 | 0.603
37 | CN1CCN(C2=Nc3cc(Cl)ccc3Nc3ccccc32)CC1 [Clozapine (Clozaril)] | 0.0909
38 | CCOC(=O)OC(C)OC(=O)[C@@H]1N2C(=O)[C@@H](NC(=O)[C@H](N)c3ccccc3)[C@H]2SC1(C)C (some centres undefined) | 0.00819
39 | CCOC(=O)[C@H](CCc1ccccc1)N[C@@H](C)C(=O)N1Cc2cc(OC)c(OC)cc2C[C@H]1C(=O)O [Moexipril HCl] | 0.373
